The full data set covers some 7,900 targets. This sample favours those with a hit. About 0.6% of all pairs of compound and target were hits. Unmarked numbers belong to inactive results.

Chain of UniProt A0JNW5 (A0JNW5 whole entry, looked up): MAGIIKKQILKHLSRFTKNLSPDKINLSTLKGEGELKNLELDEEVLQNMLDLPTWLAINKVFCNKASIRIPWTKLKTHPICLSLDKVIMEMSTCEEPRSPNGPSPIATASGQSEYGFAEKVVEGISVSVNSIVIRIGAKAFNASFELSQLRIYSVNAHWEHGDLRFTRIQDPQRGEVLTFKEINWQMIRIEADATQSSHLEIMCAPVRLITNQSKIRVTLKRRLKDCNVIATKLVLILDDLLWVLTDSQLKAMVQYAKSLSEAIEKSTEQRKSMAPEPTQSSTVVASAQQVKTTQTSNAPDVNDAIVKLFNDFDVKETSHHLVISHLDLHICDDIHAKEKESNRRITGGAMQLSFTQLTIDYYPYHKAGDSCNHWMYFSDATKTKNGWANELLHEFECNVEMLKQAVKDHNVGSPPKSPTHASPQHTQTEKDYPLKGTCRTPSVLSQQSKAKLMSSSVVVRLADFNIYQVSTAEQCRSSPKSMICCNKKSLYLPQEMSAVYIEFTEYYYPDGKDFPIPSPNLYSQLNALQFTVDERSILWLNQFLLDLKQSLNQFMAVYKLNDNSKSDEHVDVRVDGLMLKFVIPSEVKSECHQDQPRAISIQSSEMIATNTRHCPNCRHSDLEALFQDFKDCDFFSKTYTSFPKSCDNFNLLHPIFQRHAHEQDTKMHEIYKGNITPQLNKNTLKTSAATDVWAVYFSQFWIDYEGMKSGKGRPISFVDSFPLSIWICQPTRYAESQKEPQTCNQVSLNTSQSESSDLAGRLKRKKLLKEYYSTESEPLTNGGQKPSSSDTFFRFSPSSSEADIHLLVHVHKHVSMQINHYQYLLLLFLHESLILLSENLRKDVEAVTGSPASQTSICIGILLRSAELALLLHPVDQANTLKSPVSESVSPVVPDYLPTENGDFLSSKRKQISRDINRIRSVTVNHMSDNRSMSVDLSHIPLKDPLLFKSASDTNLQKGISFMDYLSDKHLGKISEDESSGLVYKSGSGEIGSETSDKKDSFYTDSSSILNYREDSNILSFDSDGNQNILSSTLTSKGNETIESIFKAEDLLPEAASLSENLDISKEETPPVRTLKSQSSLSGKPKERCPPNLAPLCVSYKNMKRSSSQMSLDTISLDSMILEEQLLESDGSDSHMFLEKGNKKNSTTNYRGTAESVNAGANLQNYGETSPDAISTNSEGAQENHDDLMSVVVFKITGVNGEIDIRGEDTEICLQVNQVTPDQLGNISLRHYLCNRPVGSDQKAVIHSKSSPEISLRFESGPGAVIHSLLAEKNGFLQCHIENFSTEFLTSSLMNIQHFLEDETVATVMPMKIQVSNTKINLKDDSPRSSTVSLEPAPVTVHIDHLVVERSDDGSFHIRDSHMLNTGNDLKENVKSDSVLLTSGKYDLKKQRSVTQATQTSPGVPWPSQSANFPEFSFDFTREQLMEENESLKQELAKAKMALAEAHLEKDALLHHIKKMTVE
Chain of UniProt Q969T4 (Q969T4 whole entry, looked up): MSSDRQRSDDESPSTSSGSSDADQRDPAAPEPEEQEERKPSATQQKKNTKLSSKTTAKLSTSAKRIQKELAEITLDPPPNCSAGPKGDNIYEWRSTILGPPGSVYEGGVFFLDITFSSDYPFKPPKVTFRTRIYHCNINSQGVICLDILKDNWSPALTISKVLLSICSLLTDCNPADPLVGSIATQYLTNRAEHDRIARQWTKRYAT
Chain of UniProt P21796 (P21796 whole entry, looked up): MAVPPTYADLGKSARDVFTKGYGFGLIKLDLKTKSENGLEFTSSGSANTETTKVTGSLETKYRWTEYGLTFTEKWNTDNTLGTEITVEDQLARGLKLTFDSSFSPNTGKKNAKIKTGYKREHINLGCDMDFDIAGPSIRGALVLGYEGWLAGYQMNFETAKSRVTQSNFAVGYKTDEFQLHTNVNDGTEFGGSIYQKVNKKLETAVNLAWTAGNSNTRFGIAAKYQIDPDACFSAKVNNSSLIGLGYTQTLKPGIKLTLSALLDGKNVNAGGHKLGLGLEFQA
Chain of UniProt Q5T3F8 (Q5T3F8 whole entry, looked up): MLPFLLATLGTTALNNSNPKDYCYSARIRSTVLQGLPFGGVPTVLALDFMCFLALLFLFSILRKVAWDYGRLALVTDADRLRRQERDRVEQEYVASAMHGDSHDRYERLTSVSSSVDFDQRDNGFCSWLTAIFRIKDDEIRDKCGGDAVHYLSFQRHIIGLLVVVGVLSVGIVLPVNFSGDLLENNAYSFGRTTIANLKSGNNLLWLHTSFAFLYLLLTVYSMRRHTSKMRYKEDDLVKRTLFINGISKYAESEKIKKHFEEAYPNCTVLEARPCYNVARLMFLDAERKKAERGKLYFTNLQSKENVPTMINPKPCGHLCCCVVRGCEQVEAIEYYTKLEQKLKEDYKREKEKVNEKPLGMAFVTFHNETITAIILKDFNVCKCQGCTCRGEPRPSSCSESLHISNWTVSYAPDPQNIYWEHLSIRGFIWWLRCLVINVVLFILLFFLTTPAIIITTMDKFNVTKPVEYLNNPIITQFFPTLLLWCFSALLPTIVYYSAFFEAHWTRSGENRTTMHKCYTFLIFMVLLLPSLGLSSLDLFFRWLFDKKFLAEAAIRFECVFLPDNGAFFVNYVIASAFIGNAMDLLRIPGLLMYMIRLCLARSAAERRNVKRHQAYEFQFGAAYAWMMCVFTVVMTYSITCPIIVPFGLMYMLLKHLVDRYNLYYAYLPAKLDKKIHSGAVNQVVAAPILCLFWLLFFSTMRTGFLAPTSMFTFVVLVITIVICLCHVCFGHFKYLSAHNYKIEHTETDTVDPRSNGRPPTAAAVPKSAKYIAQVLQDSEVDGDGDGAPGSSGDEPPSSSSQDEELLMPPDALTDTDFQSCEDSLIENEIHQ
Chain of UniProt Q9NZ09 (Q9NZ09 whole entry, looked up): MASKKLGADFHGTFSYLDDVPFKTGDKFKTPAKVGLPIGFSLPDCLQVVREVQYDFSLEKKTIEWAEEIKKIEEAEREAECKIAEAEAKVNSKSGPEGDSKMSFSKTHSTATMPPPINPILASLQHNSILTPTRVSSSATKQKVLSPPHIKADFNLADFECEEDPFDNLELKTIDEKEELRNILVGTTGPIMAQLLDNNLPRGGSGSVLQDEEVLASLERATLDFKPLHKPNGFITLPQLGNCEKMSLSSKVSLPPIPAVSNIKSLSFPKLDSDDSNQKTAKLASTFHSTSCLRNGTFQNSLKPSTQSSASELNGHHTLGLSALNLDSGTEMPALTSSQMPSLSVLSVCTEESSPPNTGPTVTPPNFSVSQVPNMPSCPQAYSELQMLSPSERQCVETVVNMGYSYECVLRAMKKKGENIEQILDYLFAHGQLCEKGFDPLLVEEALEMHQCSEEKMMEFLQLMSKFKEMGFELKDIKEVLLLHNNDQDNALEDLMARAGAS
Chain of UniProt Q8TBZ6 (Q8TBZ6 whole entry, looked up): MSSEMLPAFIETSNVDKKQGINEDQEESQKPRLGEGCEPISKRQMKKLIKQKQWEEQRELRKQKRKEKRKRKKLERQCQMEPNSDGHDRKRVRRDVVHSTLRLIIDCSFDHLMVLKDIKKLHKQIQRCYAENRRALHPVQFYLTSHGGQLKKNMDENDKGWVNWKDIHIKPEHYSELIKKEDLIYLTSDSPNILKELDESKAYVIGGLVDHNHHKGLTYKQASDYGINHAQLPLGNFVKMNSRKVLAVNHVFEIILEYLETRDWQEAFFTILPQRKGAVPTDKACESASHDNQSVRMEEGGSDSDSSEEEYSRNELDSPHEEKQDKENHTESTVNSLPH
Chain of UniProt Q9HAD4 (Q9HAD4 whole entry, looked up): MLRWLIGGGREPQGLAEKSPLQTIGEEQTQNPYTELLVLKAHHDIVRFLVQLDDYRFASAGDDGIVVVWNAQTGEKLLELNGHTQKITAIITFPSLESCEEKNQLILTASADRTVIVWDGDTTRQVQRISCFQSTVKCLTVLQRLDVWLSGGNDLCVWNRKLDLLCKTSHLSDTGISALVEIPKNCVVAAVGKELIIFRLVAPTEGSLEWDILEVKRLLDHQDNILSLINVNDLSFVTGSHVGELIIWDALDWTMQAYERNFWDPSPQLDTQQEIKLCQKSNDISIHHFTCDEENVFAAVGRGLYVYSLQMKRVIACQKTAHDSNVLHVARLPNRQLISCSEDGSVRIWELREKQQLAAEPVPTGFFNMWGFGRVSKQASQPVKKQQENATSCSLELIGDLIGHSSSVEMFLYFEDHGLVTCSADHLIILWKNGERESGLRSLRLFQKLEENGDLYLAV
Chain of UniProt Q15629 (Q15629 whole entry, looked up): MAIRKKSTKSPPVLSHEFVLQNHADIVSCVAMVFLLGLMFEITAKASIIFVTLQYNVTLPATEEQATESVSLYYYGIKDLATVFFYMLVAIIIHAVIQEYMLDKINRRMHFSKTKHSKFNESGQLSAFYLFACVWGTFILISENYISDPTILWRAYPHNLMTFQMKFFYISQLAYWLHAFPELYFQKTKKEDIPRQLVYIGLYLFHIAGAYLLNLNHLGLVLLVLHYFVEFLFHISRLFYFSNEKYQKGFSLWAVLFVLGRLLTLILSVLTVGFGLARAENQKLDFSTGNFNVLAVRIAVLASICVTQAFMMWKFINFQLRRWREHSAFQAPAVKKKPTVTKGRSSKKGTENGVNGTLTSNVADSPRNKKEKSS
Chain of UniProt Q8IY95 (Q8IY95 whole entry, looked up): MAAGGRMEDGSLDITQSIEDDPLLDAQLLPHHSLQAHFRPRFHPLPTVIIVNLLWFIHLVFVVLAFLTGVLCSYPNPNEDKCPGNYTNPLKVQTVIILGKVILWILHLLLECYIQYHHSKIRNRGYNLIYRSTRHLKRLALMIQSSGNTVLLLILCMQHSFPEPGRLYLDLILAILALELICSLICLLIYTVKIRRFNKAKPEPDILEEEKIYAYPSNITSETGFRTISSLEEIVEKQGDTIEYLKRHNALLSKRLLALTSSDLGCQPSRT
Chain of UniProt Q9UK41 (Q9UK41 whole entry, looked up): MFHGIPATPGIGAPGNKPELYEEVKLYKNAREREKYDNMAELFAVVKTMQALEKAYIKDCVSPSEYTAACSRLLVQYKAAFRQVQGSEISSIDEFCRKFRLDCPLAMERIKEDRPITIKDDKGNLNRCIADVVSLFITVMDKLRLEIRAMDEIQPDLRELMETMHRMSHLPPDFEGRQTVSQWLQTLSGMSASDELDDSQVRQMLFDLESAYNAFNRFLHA

Compound in the first assay: C[C@@H]1COCCN1C2=NC(=NC(=C2)C3(CC3)S(=O)(=O)C)C4=C5C=CNC5=CC=C4
Kind of assay: log2 fold change, soluble protein after heating vs DMSO (PISA); higher = thermal stabilisation; K562 cells, 10 uM, 30 min; active = over 0.2 and 3.5 SD of the protein, either way, in both replicates (recomputed). The gist of the method: (§1)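 Soluble protein was defined as the supernatant after 21,000xg for 90 min. It came from K562 cells at 2×10^6 cells/mL given 10 μM compound for 30 min, heated in aliquots for 3 min across 48°C-58°C, pooled, and extracted in PBS with 0.5% NP-40 at 4°C, and was quantified by TMTpro 16plex LC-MS/MS with equalised channel sums. Thermal stability against control samples, from duplicates, is reported as log2 fold change.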
TMEM192 (UniProt Q8IY95): the log2 fold change was 0.043. On the same count and under the same terms, the figure for UHRF1BP1L (UniProt A0JNW5) is 0.031; for TTI1 (UniProt O43156) it is 0.003; for USP34 (UniProt Q70CQ2) it is 0.046. On to UBE2E3 (UniProt Q969T4), for which the log2 fold change is 0.219. Still for that read-out and setting: the figure for VDAC1 (UniProt P21796) is -0.004; for TRMT10A (UniProt Q8TBZ6) it is 0.093. With USP25 isoform 3 (UniProt Q9UHP3), the log2 fold change is -0.017. As for UBAP1 isoform 4 (UniProt Q9NZ09), the log2 fold change was 0.07. Same read-out and setting: to TMEM63B (UniProt Q5T3F8) belongs -0.042; to USP24 (UniProt Q9UPU5), 0.396 (active).

As for WDR41 (UniProt Q9HAD4), the log2 fold change is -0.064. Consider TRAM1 (UniProt Q15629), for which the log2 fold change is 0.017.

Compound in another assay: C[C@H](C1=CC=C(C=C1)C(=O)NC2=C3C=CNC3=NC=C2)N
Described as above. The gist of the method: as §1
On to TMEM214 (UniProt Q6NUQ4), for which the log2 fold change was 0.067. Same read-out and setting: to WDR62 isoform 4 (UniProt O43379) belongs -0.064; to VPS11 (UniProt Q9H270), 0.054. For the target WASHC2C, A0A096LPC5, the log2 fold change was 0.025.

WNK1 isoform 7 (UniProt Q9H4A3): the log2 fold change is 0.03. The same measure, in the same setting: the figure for VPS52 (UniProt Q8N1B4) is 0.058.

Regarding TPM2 (UniProt P07951), the log2 fold change is -0.29.

With WASHC2A (UniProt Q641Q2), the log2 fold change is 0.137. Regarding TRAPPC11 (UniProt Q7Z392), the log2 fold change is 0.075. Still for that read-out and setting: the figure for WDHD1 (UniProt O75717) is -0.025; for TXNIP (UniProt Q9H3M7) it is -0.188; for VPS41 (UniProt P49754) it is 0.03. Same read-out and setting: to TRIP10 (UniProt Q15642) belongs -0.026.

Take TRIP10 isoform 2 (UniProt Q15642): the log2 fold change was 0.108. On the same count and under the same terms, the figure for USP48 isoform 8 (UniProt Q86UV5) is -0.133; for VPS8 (UniProt Q8N3P4) it is 0.127; for TOM1L1 (UniProt O75674) it is -0.059.

For TMTC3 (UniProt Q6ZXV5), the log2 fold change is 0.072. As for TPP1 (UniProt O14773), the log2 fold change was -0.026.

Turning to VPS28 (UniProt Q9UK41), the log2 fold change is -0.091. Same read-out and setting: to TMEM9 (UniProt Q9P0T7) belongs -0.197.

Turning to TNPO3 (UniProt Q9Y5L0), the log2 fold change was -0.124. In the case of WAPL isoform 3 (UniProt Q7Z5K2), the log2 fold change is -0.142. Same read-out and setting: to TMEM192 (UniProt Q8IY95) belongs 0.04; to UHRF1BP1L (UniProt A0JNW5), -0.002. As to TTI1 (UniProt O43156), the log2 fold change is 0.059. The same measure, in the same setting: the figure for USP34 (UniProt Q70CQ2) is 0.051; for UBE2E3 (UniProt Q969T4) it is 0.008; for VDAC1 (UniProt P21796) it is -0.063. On the same count and under the same terms, the figure for TRMT10A (UniProt Q8TBZ6) is -0.072; for USP25 isoform 3 (UniProt Q9UHP3) it is -0.062; for UBAP1 isoform 4 (UniProt Q9NZ09) it is 0.023. The same measure, in the same setting: to TMEM63B (UniProt Q5T3F8) belongs -0.014; to USP24 (UniProt Q9UPU5), 0.015. WDR41 (UniProt Q9HAD4): the log2 fold change is -0.064. The same measure, in the same setting: the figure for TRAM1 (UniProt Q15629) is 0.014.
